Results on 32 compounds are retold here after PubChem BioAssay (NCATS).

The target in assay [1] is Cytochrome P450 2C9 (Homo sapiens) (UniProt P11712). In words: Cytochrome P450 family 2 subfamily C member 9 (CYP2C9) small molecule antagonists: luciferase biochemical (cell-free) qHTS assay (AID 1645842; active = well fitted curve in the direction sought with a large enough effect in the repeat runs; an effect the other way counts as inactive or inconclusive; also: nearly all actives have a fitted effect of over 55% in size; also: potency is read from the fitted curve at half-maximal effect; as to activity change, negative = inhibition: series mostly up to about 57 µM; % is scaled to controls: 0 for no effect and ±100 for the full control effect). In short, it runs like this:
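P450-Glo CYP2C9 system: proluciferin substrate with enzyme in mix containing 0.4% BSA, 10 min at room temperature, then NADPH regeneration solution added and incubated 1 h at 37C. Detection reagent stopped reaction; luminescence read after 20 min as RLU.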
Background: Quantitative high-throughput screening tests each substance at several concentrations.

For a further assay, the target named is Papain (Carica papaya) (UniProt P00784). In words: Primary qHTS assay for inhibitors of the protease papain (AID 1645873).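 Also: papain turnover of Z-FR-AMC read as the AMC fluorescence gain over 10 min.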 Also: potency is read from the fitted curve at half-maximal effect. As to activity change, negative = inhibition: series mostly up to about 50 µM; % is scaled to controls: 0 for no effect and ±100 for the full control effect.
Sequence of Papain (Carica papaya) (P00784 whole entry, looked up, the tested form may be a part): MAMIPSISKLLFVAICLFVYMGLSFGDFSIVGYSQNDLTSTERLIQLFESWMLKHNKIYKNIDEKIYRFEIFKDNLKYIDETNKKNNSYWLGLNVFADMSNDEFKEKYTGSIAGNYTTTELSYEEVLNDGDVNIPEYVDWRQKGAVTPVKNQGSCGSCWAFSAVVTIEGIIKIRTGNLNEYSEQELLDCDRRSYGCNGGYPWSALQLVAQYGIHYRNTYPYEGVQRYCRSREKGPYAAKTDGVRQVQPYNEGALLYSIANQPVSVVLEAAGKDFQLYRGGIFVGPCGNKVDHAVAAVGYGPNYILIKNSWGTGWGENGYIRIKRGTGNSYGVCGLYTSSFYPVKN
A short description of assay [2]: Primary qHTS for inhibitors of nuclear receptor binding SET domain protein 2 (NSD2) in an isogenic RCH-ACV NSD2 p.E1099K mutant (9B) (AID 1645876). Also: nearly all actives have a fitted effect of over 70% in size. Also: potency is read from the fitted curve at half-maximal effect.
Assay [3] is described as follows: Primary qHTS for inhibitors of nuclear receptor binding SET domain protein 2 (NSD2) in an RCH-ACV wild type WT cells (2C) (AID 1645877). Also: nearly all actives have a fitted effect of over 70% in size. Also: potency is read from the fitted curve at half-maximal effect.
Assay [4] in a line: NCATS anti-infectives library activity on HEK293 viability as a counter-qHTS vs the C. elegans viability qHTS (AID 1745854).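 Also: HEK293 cells exposed to compounds for 24 hr before the viability read; % is scaled to controls: 0 for no effect and ±100 for the full control effect.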 In outline: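 Counter-screen for cytotoxicity: HEK293, 24 hr, 37C, compounds up to 41.7 uM final (a dilution series, 1:5). Readout CellTiter-Glo luminescence, 10 min RT. Digitonin control, […] uM final.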
The target of assay [5] is Cytochrome P450 3A4 (Homo sapiens) (UniProt P08684). Nature of the assay: Cytochrome P450 family 3 subfamily A member 4 (CYP3A4) small molecule antagonists: luciferase qHTS assay (AID 1645841; active = well fitted curve in the direction sought with a large enough effect in the repeat runs; an effect the other way counts as inactive or inconclusive; also: nearly all actives have a fitted effect of over 45% in size). In short, it runs like this:
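Luminescent CYP3A4 activity readout: compounds plus enzyme-substrate mix 10 min at room temperature, reaction started with NADPH regenerating system for 1 h, stopped with detection reagent, read after 20 min. Ketoconazole served as control.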

The target in assay [6] is Rap guanine nucleotide exchange factor 3 (Homo sapiens) (UniProt O95398). Nature of the assay: Confirmatory qHTS for antagonist of cAMP-regulated guanine nucleotide exchange factor 3 (EPAC1) (AID 1645880).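 Also: plate controls were DMSO only for no effect and full effect of the ATA control for full effect; nearly all actives have a fitted effect of over 55% in size.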 In short, it runs like this:
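Released BODIPY-GDP fluoresces less than Rap1-bound BODIPY-GDP; the signal is followed at 480/540 nm at 5-min intervals over 30 min, after 5 min at room temperature. Reactions contain 100 nM EPAC1, 250 nM RAP1B-BODIPY-GDP and 50 uM GDP; results are normalized to ATA and DMSO.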

For assay [7] the target is unchanged. In words: Confirmatory qHTS for agonist of cAMP-regulated guanine nucleotide exchange factor 3 (EPAC1) (AID 1645881).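 Also: EPAC1 catalysed release of BODIPY-GDP from Rap1B seen as fluorescence loss; 100% = effect of cAMP agonist control; nearly all actives have a fitted effect of over 75% in size.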
Assay [8] addresses Rap guanine nucleotide exchange factor 4 (Homo sapiens) (UniProt Q8WZA2). In words: Confirmatory qHTS for agonist of cAMP-regulated guanine nucleotide exchange factor 4 (EPAC2) (AID 1645884).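 Also: nucleotide exchange releases bodipy-GDP from Rap1 and this lowers its fluorescence; % is scaled to controls: 0 for no effect and ±100 for the full control effect; nearly all actives have a fitted effect of over 65% in size.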
For assay [9] the target is unchanged. Nature of the assay: Confirmatory qHTS for antagonist of cAMP-regulated guanine nucleotide exchange factor 4 (EPAC2) (AID 1645885). Also: potency is read from the fitted curve at half-maximal effect; nearly all actives have a fitted effect of over 25% in size.
In assay [10] the target is Rap guanine nucleotide exchange factor 3 (Homo sapiens) (UniProt O95398). In words: Counterscreen qHTS for antagonist of cAMP-regulated guanine nucleotide exchange factor 3 (EPAC1) (AID 1645888). Also: % of control where 0% means no effect. In outline:
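Rap1B-BODIPY-GDP 250 nM + GDP 50 uM; cpds 7-pt, final 9.74 nM–152 uM (activator mode) or from 7.32 nM upwards (inhibitor mode); RT; FI 480/540 nm at 5 and 30 min, then ± cAMP, reread.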
In general terms: Counterscreens check selectivity or assay interference.

“And” between values parts separate entries of the source, which are not always exact repeats. Equal entries are not always repeated. Records with an inconclusive call do not appear. A structure can be active in one record and inactive in another. The source made the active and inactive calls. Unless noted, calls follow the shape of the dose curve; as a rule, active = well fitted curve in the direction sought with a large enough effect; inconclusive = small, poorly fitted or top-dose-only effect, or another doubt; inactive = no such curve, though single readings can be large; an effect the other way counts as inactive or inconclusive.

Sequence of Rap guanine nucleotide exchange factor 4 (Homo sapiens) (Q8WZA2 whole entry, looked up): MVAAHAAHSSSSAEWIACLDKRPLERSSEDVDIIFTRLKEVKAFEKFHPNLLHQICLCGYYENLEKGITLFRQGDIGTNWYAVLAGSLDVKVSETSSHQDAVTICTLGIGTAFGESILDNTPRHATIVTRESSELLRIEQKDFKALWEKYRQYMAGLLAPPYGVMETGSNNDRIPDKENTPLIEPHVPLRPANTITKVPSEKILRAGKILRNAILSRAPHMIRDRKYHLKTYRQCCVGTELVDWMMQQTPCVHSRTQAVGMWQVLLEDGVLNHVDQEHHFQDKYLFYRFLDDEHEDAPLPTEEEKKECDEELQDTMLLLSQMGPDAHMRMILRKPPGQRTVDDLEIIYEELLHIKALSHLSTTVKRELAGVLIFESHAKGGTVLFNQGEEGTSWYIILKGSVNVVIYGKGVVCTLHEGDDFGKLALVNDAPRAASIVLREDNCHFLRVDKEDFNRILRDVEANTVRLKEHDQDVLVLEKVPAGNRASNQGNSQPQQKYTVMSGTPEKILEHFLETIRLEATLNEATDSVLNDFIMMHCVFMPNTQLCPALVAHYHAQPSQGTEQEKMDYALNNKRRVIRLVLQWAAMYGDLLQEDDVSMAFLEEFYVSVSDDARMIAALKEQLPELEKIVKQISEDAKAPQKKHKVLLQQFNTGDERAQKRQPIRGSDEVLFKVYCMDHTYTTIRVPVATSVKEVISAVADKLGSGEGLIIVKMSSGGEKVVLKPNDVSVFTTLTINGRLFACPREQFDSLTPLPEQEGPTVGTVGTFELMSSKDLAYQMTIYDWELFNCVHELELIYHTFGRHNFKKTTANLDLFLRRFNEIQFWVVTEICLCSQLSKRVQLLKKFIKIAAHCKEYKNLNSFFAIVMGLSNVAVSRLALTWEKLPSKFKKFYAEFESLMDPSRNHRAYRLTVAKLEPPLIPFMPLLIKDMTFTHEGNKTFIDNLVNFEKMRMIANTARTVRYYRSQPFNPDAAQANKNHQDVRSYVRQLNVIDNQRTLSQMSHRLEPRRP
Sequence of Rap guanine nucleotide exchange factor 3 (Homo sapiens) (O95398 whole entry, looked up): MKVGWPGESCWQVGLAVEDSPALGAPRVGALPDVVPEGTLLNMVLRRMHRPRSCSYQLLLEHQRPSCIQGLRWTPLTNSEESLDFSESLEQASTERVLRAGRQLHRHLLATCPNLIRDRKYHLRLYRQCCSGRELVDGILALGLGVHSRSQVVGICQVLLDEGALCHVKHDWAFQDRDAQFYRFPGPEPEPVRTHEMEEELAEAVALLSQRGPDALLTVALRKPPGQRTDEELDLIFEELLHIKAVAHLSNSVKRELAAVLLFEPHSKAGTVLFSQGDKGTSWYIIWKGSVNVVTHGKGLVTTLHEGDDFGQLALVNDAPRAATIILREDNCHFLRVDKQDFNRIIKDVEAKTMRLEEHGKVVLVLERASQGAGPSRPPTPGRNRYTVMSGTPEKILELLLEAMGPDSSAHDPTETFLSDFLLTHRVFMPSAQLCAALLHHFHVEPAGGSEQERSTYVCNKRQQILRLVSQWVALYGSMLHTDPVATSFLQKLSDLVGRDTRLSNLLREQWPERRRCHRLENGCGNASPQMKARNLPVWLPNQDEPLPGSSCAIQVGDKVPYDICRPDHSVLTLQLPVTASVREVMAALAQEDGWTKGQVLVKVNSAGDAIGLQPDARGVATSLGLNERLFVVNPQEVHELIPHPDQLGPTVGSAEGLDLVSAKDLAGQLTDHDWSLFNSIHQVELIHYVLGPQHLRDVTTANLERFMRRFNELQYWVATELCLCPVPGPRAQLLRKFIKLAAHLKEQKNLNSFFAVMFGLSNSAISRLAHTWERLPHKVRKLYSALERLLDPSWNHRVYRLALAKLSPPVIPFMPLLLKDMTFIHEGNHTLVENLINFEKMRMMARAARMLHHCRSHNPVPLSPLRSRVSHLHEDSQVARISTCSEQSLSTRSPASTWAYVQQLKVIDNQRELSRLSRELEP
Sequence of Cytochrome P450 2C9 (Homo sapiens) (P11712 whole entry, looked up): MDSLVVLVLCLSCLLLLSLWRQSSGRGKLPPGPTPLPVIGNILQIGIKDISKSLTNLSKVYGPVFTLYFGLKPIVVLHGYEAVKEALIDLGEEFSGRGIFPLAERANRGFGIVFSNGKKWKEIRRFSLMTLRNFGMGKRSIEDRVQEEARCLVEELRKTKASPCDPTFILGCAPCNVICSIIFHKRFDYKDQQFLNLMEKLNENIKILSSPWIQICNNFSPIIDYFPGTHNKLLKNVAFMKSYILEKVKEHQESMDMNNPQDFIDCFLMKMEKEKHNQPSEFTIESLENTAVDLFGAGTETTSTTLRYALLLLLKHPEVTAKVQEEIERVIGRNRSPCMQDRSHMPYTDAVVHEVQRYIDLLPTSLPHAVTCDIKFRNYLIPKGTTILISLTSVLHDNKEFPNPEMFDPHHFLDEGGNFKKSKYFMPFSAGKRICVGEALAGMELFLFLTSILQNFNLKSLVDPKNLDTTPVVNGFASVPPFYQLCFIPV
Sequence of Cytochrome P450 3A4 (Homo sapiens) (P08684 whole entry, looked up): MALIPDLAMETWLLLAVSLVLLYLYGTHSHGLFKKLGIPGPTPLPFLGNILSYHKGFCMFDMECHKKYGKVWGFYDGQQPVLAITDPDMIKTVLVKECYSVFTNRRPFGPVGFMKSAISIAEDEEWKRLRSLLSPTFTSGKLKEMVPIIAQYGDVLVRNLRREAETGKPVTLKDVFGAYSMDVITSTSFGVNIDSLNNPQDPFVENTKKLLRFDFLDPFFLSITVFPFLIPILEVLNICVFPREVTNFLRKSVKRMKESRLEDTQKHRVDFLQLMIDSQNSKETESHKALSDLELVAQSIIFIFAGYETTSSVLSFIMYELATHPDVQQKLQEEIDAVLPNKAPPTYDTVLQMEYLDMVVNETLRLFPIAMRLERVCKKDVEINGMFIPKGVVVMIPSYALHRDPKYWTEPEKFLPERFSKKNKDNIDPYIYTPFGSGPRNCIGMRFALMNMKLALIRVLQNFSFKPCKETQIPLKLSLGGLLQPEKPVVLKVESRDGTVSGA

`Nc1nnc(-c2cccc(Cl)c2Cl)c(N)n1`: the Potency result (in assay [1]; with Papain (Carica papaya); in assay [2]; in [3]) was “inactive” in each case.
On to `CCCCc1oc2ccccc2c1C(=O)c1cc(I)c(OCCN(CC)CC)c(I)c1`, for which, in the assay with Papain (Carica papaya), the Potency result is “inactive”.
For the compound `O=c1c(-c2ccc(O)cc2)coc2cc(O)cc(O)c12`, the Potency result (in assay [1]; with Papain (Carica papaya)) was “inactive” in each case. Also, the Potency in [2] was 11.9 µM (active) and 13.5 µM (active); in [3] it was 11.9 µM (active) and 10.8 µM (active).
On to `C[C@@H]1CC(=O)NN=C1c1ccc(NN=C(C#N)C#N)cc1`, for which the Potency in assay [1] is 977 nM (active) and 692 nM (active); in assay [2], 9.44 µM (active) and 18.6 µM (active); in assay [3], 11.9 µM (active) and 23.7 µM (active).
In the case of `Cc1ccccc1N1C(=O)c2cc(S(N)(=O)=O)c(Cl)cc2NC1C` (centres undefined), the Potency result in assay [1], in assay [2] and in [3] was “inactive” throughout.
Take `Cc1ccc(-c2cc(C(F)(F)F)nn2-c2ccc(S(N)(=O)=O)cc2)cc1`: the Potency result with Papain (Carica papaya) is “inactive”.
In the case of `CC(CCc1ccc(O)cc1)NCCc1ccc(O)c(O)c1` (centres undefined), the Potency result (in assay [1]; with Papain (Carica papaya)) was “inactive” in each case.
Regarding `O=C(C1CCCCC1)N1CC(=O)N2CCc3ccccc3C2C1` (centres undefined), the Potency entry (in assay [1]; with Papain (Carica papaya); in [2]; in assay [3]) was “inactive” each time.
With `CC1COc2c(N3CCN(C)CC3)c(F)cc3c(=O)c(C(=O)O)cn1c23` (centres undefined), the Potency result in assay [1], in assay [2] and in [3] was “inactive” in each case.
As to `COc1cc2nc(N(C)CCCNC(=O)C3CCCO3)nc(N)c2cc1OC` (centres undefined), the Potency result in assay [1], in assay [2] and in [3] was “inactive” each time. In the assay with Papain (Carica papaya), the Potency was 22.4 µM (active).
As for `Cc1cc(C(C)(C)C)c(O)c(C)c1CC1=NCCN1`, the Potency entry (in [1]; with Papain (Carica papaya); in [2]; in assay [3]) was “inactive” in each case.
`COc1ccc(C2CNC(=O)C2)cc1OC1CCCC1` (centres undefined): the Potency result (in assay [1]; with Papain (Carica papaya); in assay [2]; in assay [3]; in assay [4]) was “inactive” each time.
On to `CC(COc1ccccc1)N(CCCl)Cc1ccccc1` (centres undefined), for which, in [1], the Potency is 12.1 µM (active). The Potency result in assay [2] and in assay [3] was “inactive” throughout.
As to `COc1cc2c(c(OC)c1OC)-c1ccc(OC)c(=O)cc1[C@@H](NC(C)=O)CC2`, the Potency result (in assay [1]; with Papain (Carica papaya)) was “inactive” in each case. In addition, the Potency is 33.5 nM (active) and 33.2 nM (active) in assay [2]; 15 nM (active) and 26.3 nM (active) in assay [3].
`COc1ccccc1N1CCN(CC(O)COc2cccc3ccccc23)CC1` (centres undefined): the Potency entry with Papain (Carica papaya) was “inactive”.
In the case of `CN(CCOc1ccc(NS(C)(=O)=O)cc1)CCc1ccc(NS(C)(=O)=O)cc1`, the Potency result (in assay [1]; in the assay with Papain (Carica papaya); in assay [2]; in assay [3]) was “inactive” each time.
In the case of `O=C(Nc1ccc([N+](=O)[O-])cc1Cl)c1cc(Cl)ccc1O`, the Potency is 4.77 µM (active) in assay [1], 11.8 µM (active) in assay [2] and 11.8 µM (active) in assay [3]. Moreover, in the assay with Papain (Carica papaya), the Potency result is “inactive”.
For `Cc1cnc(C(=O)NCCc2ccc(S(=O)(=O)NC(=O)NC3CCCCC3)cc2)cn1`, the Potency result with Papain (Carica papaya) is “inactive”.
For the compound `Clc1ccc(C(c2ccccc2Cl)C(Cl)Cl)cc1` (centres undefined), the Potency in assay [1] is 12.3 µM (active). Besides, the Potency entry (in the assay with Papain (Carica papaya); in assay [2]; in assay [3]) was “inactive” each time.
With `COc1ccc2[nH]cc(CCNC(C)=O)c2c1`, the Potency entry (in [1]; with Papain (Carica papaya); in assay [2]; in assay [3]) was “inactive” throughout.
`CN1CCC(=C2c3ccccc3CC(=O)c3sccc32)CC1`: the Potency result (in [1]; with Papain (Carica papaya); in assay [2]) was “inactive” throughout.
Regarding `CN1CCN(C2=Nc3cc(Cl)ccc3Nc3ccccc32)CC1`, in the assay with Papain (Carica papaya), the Potency result is “inactive”.
As for `CC(C)NCC(O)COc1ccc(CCOCC2CC2)cc1` (centres undefined), the Potency entry (in assay [1]; with Papain (Carica papaya); in assay [2]; in assay [3]) was “inactive” in each case.
In the case of `Cc1cc(C(C)(C)C)cc(C)c1CC1=NCCN1`, the Potency entry (in assay [1]; with Papain (Carica papaya)) was “inactive” in each case. Besides, the Potency result in [2] is “inactive and 20.9 µM (active)”; in assay [3], “inactive and 18.6 µM (active)”.
For the compound `COc1ccc2c(c1)c(CC(=O)O)c(C)n2C(=O)c1ccc(Cl)cc1`, the Potency in assay [1] was 11 µM (active). Moreover, the Potency entry (with Papain (Carica papaya); in [2]; in assay [3]) was “inactive” throughout.
For `CC[N+](CC)(CC)CCOc1cccc(OCC[N+](CC)(CC)CC)c1OCC[N+](CC)(CC)CC`, the Potency entry (in [1]; with Papain (Carica papaya); in assay [2]; in assay [3]) was “inactive” each time.
For the compound `CC(C)NCC(O)c1ccc(O)c(O)c1` (centres undefined), the Potency entry (in assay [1]; with Papain (Carica papaya); in assay [2]) was “inactive” throughout.
Take `COc1cc2nc(N3CCN(C(=O)c4ccco4)CC3)nc(N)c2cc1OC`: the Potency entry in [1] is “inactive”. In addition, the Potency in assay [2] and in assay [3] was 13 µM (active) each time.
For the compound `CCN1CCCC1CNC(=O)c1cc(S(=O)(=O)CC)c(N)cc1OC` (centres undefined), the call in assay [5] was inactive. For the same compound, the Potency entry (in the assay with Papain (Carica papaya); in assay [2]; in [3]) was “inactive” throughout.
In the case of `Clc1ccccc1C(c1ccccc1)(c1ccccc1)n1ccnc1`, the Potency in assay [1] was 0.977 µM (active); in assay [2], 10.5 µM (active); in [3], 9.34 µM (active); in [9] it was 9.87 µM (active) and 5.3 µM (active). The Potency result (with Papain (Carica papaya); in [7]; in assay [8]) was “inactive” in each case. In [6], the compound was classed as inactive. Also, in [10], the activity change, negative = inhibition was 6.78% [at 30.8 µM] (inactive).
For `Nc1c2c(nc3ccccc13)CCCC2`, the Potency result in assay [1], in [2] and in assay [3] was “inactive” throughout.
Consider `NCCCCCC(=O)O`, for which the Potency entry (in assay [1]; in the assay with Papain (Carica papaya); in assay [2]; in [3]) was “inactive” each time.
